These results are taken from PubChem BioAssay AID504374 (National Center for Advancing Translational Sciences (NCATS), 2011).

Values joined by “and” are separate entries in the source; they are usually repeats but may differ in a detail not shown here. Equal values may be shown once. The campaign covered roughly 1,500 compounds. About 100 (6.7%) were called active. Inconclusive results (about 7%) are left out. The sample as a whole holds a higher share of actives than the screen did. A number with no mark means an inactive call. The call rests on the fitted dose curve; in most records, active means well fitted inhibition curve with a large enough effect; inconclusive means small, poorly fitted or top-dose-only effect, or effect the other way; inactive means flat fitted curve, though single readings scatter.
On the % scale 0 is the no-effect control and ±100 the full control effect; potency means the concentration at half of the fitted maximal effect.

Runt-related transcription factor 1 (Homo sapiens) + Core-binding factor subunit beta (Homo sapiens), sequence (Q01196 whole entry, looked up): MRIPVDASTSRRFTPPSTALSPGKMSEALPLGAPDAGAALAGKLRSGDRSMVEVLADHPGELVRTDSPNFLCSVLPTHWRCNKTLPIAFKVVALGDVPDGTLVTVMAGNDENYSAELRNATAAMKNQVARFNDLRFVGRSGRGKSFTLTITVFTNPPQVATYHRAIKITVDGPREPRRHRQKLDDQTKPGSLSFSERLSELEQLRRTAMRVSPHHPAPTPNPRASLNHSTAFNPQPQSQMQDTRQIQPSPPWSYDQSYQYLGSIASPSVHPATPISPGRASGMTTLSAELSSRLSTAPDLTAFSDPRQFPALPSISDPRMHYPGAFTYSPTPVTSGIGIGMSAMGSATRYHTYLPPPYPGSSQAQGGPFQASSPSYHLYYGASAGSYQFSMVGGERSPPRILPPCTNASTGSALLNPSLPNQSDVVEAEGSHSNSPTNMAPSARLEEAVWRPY
Runt-related transcription factor 1 (Homo sapiens) + Core-binding factor subunit beta (Homo sapiens), sequence (Q13951 whole entry, looked up): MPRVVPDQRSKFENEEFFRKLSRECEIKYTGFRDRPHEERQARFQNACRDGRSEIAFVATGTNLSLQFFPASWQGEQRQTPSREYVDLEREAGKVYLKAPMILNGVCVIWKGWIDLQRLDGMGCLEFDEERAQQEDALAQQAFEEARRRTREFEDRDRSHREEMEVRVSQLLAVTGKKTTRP

This experiment has as its target Runt-related transcription factor 1 (Homo sapiens) + Core-binding factor subunit beta (Homo sapiens) (UniProt Q01196+Q13951). Nature of the experiment: qHTS Assay for Compounds Blocking the Interaction Between CBF-beta and RUNX1 for the Treatment of Acute Myeloid Leukemia: Hit Validation. Further: nearly all actives have a fitted effect of over 60% in size. The note with it: AlphaScreen CBFb-His/RUNX1-biotin binding; series mostly up to 59.8 µM; activity, negative = inhibition: at the top concentration. The source says:
NIH Chemical Genomics Center [NCGC]
NIH Molecular Libraries Probe Production centers Network [MLPCN]
Assay Submitter (PI): Paul Liu
Core Binding Factor (CBF) abnormalities are associated with 20-25% of all acute myeloid leukemias (AML), of which 5-10% are further sub classified as acute myelomonocytic leukemia with eosinophilia, also known as M4Eo in the FAB classification scheme. This subtype of leukemia is usually associated with chromosome 16 inversion (p13:q22). Chromosome 16 inversion results in formation of the fusion oncogene CBFB-MYH11, which encodes the fusion protein CBF-beta-SMMHC.
It has been hypothesized that the interference of CBF-beta and RUNX1 binding could have therapeutic implications for patients with CBF mediated leukemias. We developed a CBF-beta and RUNX1 binding assay in AlphaScreenTM format and optimized it for high throughput screening to search for inhibitors. The goal of this project is to screen MLPCN's compound collection (MLSMR) for identifying the inhibitors of the interaction between CBF-beta and RUNX1 proteins as research probes. If these probes work well in the animal models, the ultimate goal of this project is to development a new drug treatment for this disease.
This assay can not be used to assess how apparent inhibitors interfere with protein binding, and whether inhibitors specifically bind to either protein. Disruption of this protein-protein interaction, through any mechanism, is the intended target activity.
The present data set was run to confirm the activity of hits from the primary screen.
NCGC Assay Protocol Summary:
Step, Parameter, Description
(1) Reagent, 3 uL CBFb-His/RUNX1-biotin mix incubated together for 20 minutes at room temperature (30 nM each)
(2) Compound or control, 23 nL compound stock solution
(3) Incubation, 15 minutes at Room temperature
(4) Reagent, 1 uL 50 ng each of beads (Nickel beads and streptavidin beads)
(5) Incubation, 90 minutes at Room temperature
(6) Detection, Excitation=365 nm Emission=440 nm, Envision reader in AlphaScreenTM mode
Keywords: MLSMR, MLPCN, NIH Roadmap, qHTS, NCGC, Core binding factor, CBF, CBF-beta, Acute myeloid leukemia
Consider `c1ccc(-n2ncc3cccnc32)cc1`, for which the “activity, negative = inhibition” value is 8.29%.

Regarding `FC(F)(F)c1cccc(-n2c(Cn3nnc4ccccc43)n[nH]c2=S)c1`, the “activity, negative = inhibition” value was 7.14%.

With `CCOC(=O)N1CCC(NS(=O)(=O)c2ccc(C)c(Cl)c2)CC1`, the “activity, negative = inhibition” value was -2.28%.

`CNC(=O)/C(C#N)=C1\SC(Cc2ccc(F)cc2)C(=O)N1c1ccccc1C` (stereo not drawn): the “activity, negative = inhibition” value is -0.028%.

As for `COc1ccc(CCn2cnc3c([nH]c4ccccc43)c2=O)cc1`, the “activity, negative = inhibition” value is -4.1%.

For `CCOC(=O)CC(=O)CSc1nc(CC)c(C)cc1C#N`, the “activity, negative = inhibition” value was -13.7%.

Take `CSc1ccc(C(=O)NCC(=O)O)cc1[N+](=O)[O-]`: the “activity, negative = inhibition” value is -1.02%.

On to `CC(=O)c1cc(O)c2ccccc2c1O`, for which the “activity, negative = inhibition” value was -21.8%.

On to `O=C(CSc1n[nH]c(=O)[nH]c1=O)N1CCCCCC1`, for which the “activity, negative = inhibition” value is -1.59%.

As for `Cc1nc(C)c(-c2ccnc(/N=C/NO)n2)s1`, the “activity, negative = inhibition” value was -3.29%.

Turning to `Cc1onc(-c2c(Cl)cccc2Cl)c1NC(=O)NC1CCSC1` (stereo not drawn), the “activity, negative = inhibition” value is -3.96%.

With `O=C(Oc1ccc2c(c1)O/C(=C\c1ccncc1)C2=O)c1cccs1`, the “activity, negative = inhibition” value was -8.69%.

For `S=c1[nH]ccn1-c1ccccc1Cl`, the “activity, negative = inhibition” value is -10.1%.

In the case of `COc1cc(O)c2c(c1)oc(=O)c1c3cc(O)c(O)cc3oc21`, the Potency is 3.16 µM (active).

Turning to `CCn1c(NC(=O)C(C)C)c(-c2cccs2)c(=O)c2ccccc21`, the “activity, negative = inhibition” value was -7.71%.

`Oc1ccc(/C=N/NC(=S)Nc2cccnc2)c(O)c1O`: the Potency was 1.26 µM (active).

On to `CCOC(=O)/C(C#N)=C/c1ccc(OC(=O)c2ccccn2)cc1`, for which the Potency was 3.86 µM (active).

For `C=CCOc1c(CCC)cc(CCC)cc1C(N)=O`, the “activity, negative = inhibition” value was -2.85%.

Consider `Cc1ccc(NC(=O)CSc2n[nH]c(N)n2)cc1S(=O)(=O)N1CCOCC1`, for which the “activity, negative = inhibition” value was -1.46%.

Take `C=CCn1c(=O)c2ccccc2n2nnc(C(=O)OCC)c12`: the “activity, negative = inhibition” value is 1.03%.

Take `Nc1cc(=O)[nH]c(SCC(=O)Nc2cc(Cl)ccc2Cl)n1`: the “activity, negative = inhibition” value is -10%.

As to `COc1ccc(OC)c(-c2c3cc(O)c(=O)cc-3oc3cc(O)c(O)cc23)c1`, the Potency is 2.24 µM (active).

On to `CC(C)(NC(=O)c1cc(Cl)c2ccccc2c1O)C(=O)O`, for which the “activity, negative = inhibition” value is -1.91%.

For `O=C(O)c1cnc2[nH]c3ccccc3n2c1=O`, the “activity, negative = inhibition” value was -12%.

Turning to `O=C(COc1ccc([N+](=O)[O-])cc1Cl)N1CCOCC1`, the “activity, negative = inhibition” value was 2.71%.

Turning to `COc1cccc(/C=N/NC(=O)C(C)Cn2cnc3ccccc32)c1` (stereo not drawn), the “activity, negative = inhibition” value was -0.552%.

`Cc1cc(C)cc(NC(=O)NCC(O)COc2ccc([N+](=O)[O-])cc2)c1` (stereo not drawn): the “activity, negative = inhibition” value was 3.3%.

Turning to `O=S(=O)(Nc1cccc(CCc2ccccn2)c1)c1cc(Cl)ccc1Cl`, the “activity, negative = inhibition” value is -7.59%.

Turning to `CCCN(CCC)C(=O)CC(c1ccccc1)c1ccco1` (stereo not drawn), the “activity, negative = inhibition” value was 12.8%.

In the case of `CC1=NN(c2ccccc2)C(=O)/C1=C/C=C/c1ccc(N(C)C)cc1`, the Potency is 1.12 µM (active).

`CNC(=O)C(=O)N/N=C/c1cccnc1`: the “activity, negative = inhibition” value was 26.6%.

In the case of `Cc1ccccc1Nc1ncc(C#N)c(N)n1`, the “activity, negative = inhibition” value was -0.858%.

As for `COc1ccc(-n2c(=S)[nH]c(=O)c3cccnc32)cc1`, the “activity, negative = inhibition” value is -1.85%.

For `N#Cc1c(-c2ccccc2Cl)c2c([nH]c1=O)-c1ccccc1OC2`, the “activity, negative = inhibition” value is 4.48%.

Regarding `CCOc1cc(/C=N/n2c(C)nnc2C)ccc1O`, the “activity, negative = inhibition” value is -4.6%.

With `c1ccc(-c2ccc(-c3ccccn3)nn2)nc1`, the Potency is 2.82 µM (active).

For `c1ccc(CSc2ccc(-c3ccccn3)nn2)nc1`, the Potency is 2.51 µM (active).

As to `c1ccc(-c2n[nH]c(-c3ccccn3)n2)nc1`, the Potency was 1 µM (active) and 708 nM (active).

`Cc1cc(NC(=O)CN2CCCCC2)n(-c2ccccc2)n1`: the “activity, negative = inhibition” value was 2.06%.

`Cc1oc(S(=O)(=O)N(C)C)cc1C(=O)Nc1ccc(Cl)cc1`: the “activity, negative = inhibition” value was -5.12%.

For `CCN(CC)C(=S)SSC(=S)N(CC)CC`, the Potency is 0.794 µM (active).

Regarding `COc1ccc(Oc2ncccc2[N+](=O)[O-])cc1`, the “activity, negative = inhibition” value is -4.02%.

For the molecule `Cc1ccc(C)c(C(=O)CCC(=O)O)c1`, the “activity, negative = inhibition” value was -2.23%.

`C/C(=N\O)c1c(O)cc(-c2ccccc2)n(-c2ccccc2)c1=O`: the “activity, negative = inhibition” value was -1.85%.

With `Oc1ccc(/C=N/NC(=S)Nc2cccnc2)c(O)c1`, the Potency was 1.58 µM (active).

For the molecule `COC(=O)/C=C(\C)N=Nc1c(O)[nH]c2ccccc12`, the “activity, negative = inhibition” value was -4.81%.

For the molecule `COc1cc(/C=N/Nc2ccc(S(N)(=O)=O)cc2[N+](=O)[O-])cc(OC)c1O`, the “activity, negative = inhibition” value was -20.2%.

Consider `c1ccc2sc(SCSc3nc4ccccc4s3)nc2c1`, for which the “activity, negative = inhibition” value was -3.42%.

`Nn1c(SCC(=O)Nc2ccc(S(N)(=O)=O)cc2)nnc1C(F)(F)F`: the “activity, negative = inhibition” value is 4.8%.

As for `CCCCC1C2C(=O)N(c3ccc(C)cc3)C(=O)C2ON1c1ccccc1` (stereo not drawn), the “activity, negative = inhibition” value was -2.92%.

In the case of `N#Cc1ccc(S(=O)(=O)N2CCCN(c3ccc(C(F)(F)F)cn3)CC2)cc1`, the “activity, negative = inhibition” value is 3.3%.

For the molecule `COc1ccc(/C=N/NC(=O)c2ccc3nc[nH]c3c2)cc1OC`, the “activity, negative = inhibition” value is -0.42%.

Take `CCCC(=O)NC(c1cccs1)c1cc([N+](=O)[O-])c2cccnc2c1O` (stereo not drawn): the Potency was 3.98 µM (active).

Consider `Cc1ccnn1CC(=O)N/N=C/c1cn[nH]c1-c1ccc(F)cc1`, for which the “activity, negative = inhibition” value is -5.89%.

As to `CNC(=O)Nc1cc(NC(=O)NC)cc(C(F)(F)F)c1`, the “activity, negative = inhibition” value was -3.15%.

Turning to `COc1ccccc1NC(=O)OCC#CCOC(=O)Nc1ccccc1OC`, the “activity, negative = inhibition” value is 9.79%.

With `S=c1[nH]c2cc3ccccc3cc2[nH]1`, the “activity, negative = inhibition” value was 10.7%.

As to `O=[N+]([O-])c1cc2c(cc1/C=N/n1c(-c3ccccn3)n[nH]c1=S)OCO2`, the Potency is 10 µM (active).
